# Results: article PMC5540273 (PLoS ONE, 2017)
# System: SRPK1
# Settings: concentration: 1 μM, replicates: in singlicate; n = 1
# 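Note: KINOMEscan kinase panel screen.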
row,Compound,%Inh [%]
1,[2H]C([2H])(c1cccc(C(F)(F)F)c1C)n1ccn2c(=O)nc(N3CCOCC3)cc12 [GSK2336394],37
2,N#Cc1c(N2CCOCC2)sc(-c2ccn[nH]2)c1-c1ccc(Cl)cc1,0
3,CN(C1=C(c2ccccc2)C(=O)NC1=O)c1ccccc1 [SB-334860],10
4,Cc1cn2c(=O)cc(N3CCOCC3)nc2n1Cc1cccc(Cl)c1Cl [GSK2334006],21
5,Fc1ccc(-c2ncn(CCCN3CCOCC3)c2-c2cccnc2)cc1 [SB-211743],0
6,O=c1cc(N2CCOCC2)nc2n(Cc3cccc(F)c3)ccn12 [GSK2297430],23
7,O=C(Nc1cccc(-c2nn3ncccc3c2-c2ccnc(Nc3cccc(C(F)(F)F)c3)n2)c1)c1c(F)cccc1F [GSK299495],0
8,Cc1c2ccc(N(C)c3ccnc(Nc4cccc(S(N)(=O)=O)c4)n3)cc2nn1Cc1ccccc1.Cl.Cl [GW787226],7
9,O=C(Nc1n[nH]c2cc(-c3cccc(F)c3)ccc12)C1CC1 [SB-735464],36
10,CCCCCc1nc2c(N)ncnc2n1CCCCC [SKF-97255],0
11,Cc1ccc(C(=O)NCC(N)=O)cc1-n1c(C)cc(OCc2ccc(F)cc2F)c(Br)c1=O,0
12,NCC(NC(=O)c1cc(-c2cn[nH]c2)c(-c2ccnc3[nH]ccc23)s1)c1ccccc1.O=C(O)C(F)(F)F.O=C(O)C(F)(F)F (stereo not drawn) [GSK1325775],81
13,COc1ccc(Nc2nccc(N3CCC(NC(=O)Nc4cccc(C(C)=O)c4)C3)n2)cc1 (stereo not drawn) [GSK1379731],6
14,COCCNC(=O)c1ccc(-c2cc(C(=O)NC3CC3)cc(F)c2C)cc1 [GW868318],7
15,COC(=O)Nc1nc2cc(Oc3ccc(NC(=O)Nc4cc(F)ccc4F)cc3)ccc2[nH]1.Cl [GW701424],0
16,O=C(c1ccc(-c2cc(-c3c[nH]nc3-c3ccccn3)ccn2)cc1)N1CCOCC1 [GW812171],0
17,NS(=O)(=O)c1cccc(-c2ccc3nccc(-c4cccc(S(N)(=O)=O)c4)c3c2)c1 [GW867253],0
18,CN1c2ccc(CNc3ccc(F)cc3)cc2-c2c(cnn2C)S1(=O)=O,0

row,Compound,%Inh [%]
1,O=c1cc(N2CCOCC2)nc2n(Cc3cccc(C(F)(F)F)c3)ccn12 [GSK2297543],24
2,Nc1nccc(-c2c(-c3ccc(F)cc3)ncn2C2CCN(CC(F)(F)F)CC2)n1 [SB-236560],19
3,O=c1cc(N2CCOCC2)nc2n(Cc3cccc(Cl)c3Cl)c(C3CC3)nn12 [GSK2358994],17
4,Fc1ccc(-c2ncn(CCCN3CCOCC3)c2-c2ccccn2)cc1 [SB-211742],0
5,CC(C)Oc1ccc2c(-c3ccnc(Nc4ccc(N5CCN(C)CC5)cc4)n3)cnn2n1 [GW696155],85
6,COc1ccc(COc2cc(-n3cnc4ccccc43)sc2C(N)=O)cc1 [GSK1024304],29
7,C[C@@H](Oc1cc(-n2cnc3ccc(NC(=O)NC(C)(C)C)cc32)sc1C(N)=O)c1ccccc1Cl [GSK346294],20
8,Cl.Nc1ncnc2occ(-c3ccc(NC(=O)Nc4cc(C(F)(F)F)ccc4F)cc3)c12 [SB-707548],50
9,COc1cc2c(cc1OCCN1CCN(C)CC1)ncc1c3ccc(C#N)cc3[nH]c21,7
10,O=C(NCCNc1ccnc(Nc2ccc(F)cc2)n1)Nc1ccccc1F [GSK1379880],5
11,O=C(NCCNc1ccnc(Nc2ccc(F)cc2)n1)c1cc2ccccc2s1 [GSK1379874],3
12,COc1cc2ncn(-c3cc(OCc4sccc4Cl)c(C(N)=O)s3)c2cc1OC [GSK448459],88
13,Cc1cccc(-c2nc(-c3ccc(S(C)(=O)=O)cc3)sc2-c2ccncc2)c1,15
14,CCc1nc(-c2cccc(C)c2)c(-c2ccnc(NCc3ccccc3)c2)s1,1
15,c1ccc(-c2cc(-c3c[nH]nc3-c3ccccn3)ccn2)cc1 [GW576604],24
16,COc1cc(Nc2nccc(N3CCC(NC(=O)c4cccc(NC(C)=O)c4)C3)n2)cc(OC)c1OC (stereo not drawn) [GSK1379754],61
17,Cn1ccc2ncnc(Oc3ccc(NC(=O)Nc4ccncc4)c(Cl)c3)c21,0
18,Cl.Oc1cccc(Nc2ccnc3cc(-c4ccncc4)ccc23)c1 [GW494601],46

# System: SRPK2
# Settings: concentration: 1 μM, replicates: in singlicate; n = 1
row,Compound,%Inh [%]
1,[2H]C([2H])(c1cccc(C(F)(F)F)c1C)n1ccn2c(=O)nc(N3CCOCC3)cc12 [GSK2336394],0
2,N#Cc1c(N2CCOCC2)sc(-c2ccn[nH]2)c1-c1ccc(Cl)cc1,0
3,CN(C1=C(c2ccccc2)C(=O)NC1=O)c1ccccc1 [SB-334860],0
4,Cc1cn2c(=O)cc(N3CCOCC3)nc2n1Cc1cccc(Cl)c1Cl [GSK2334006],0
5,Fc1ccc(-c2ncn(CCCN3CCOCC3)c2-c2cccnc2)cc1 [SB-211743],0
6,O=c1cc(N2CCOCC2)nc2n(Cc3cccc(F)c3)ccn12 [GSK2297430],0
7,O=C(Nc1cccc(-c2nn3ncccc3c2-c2ccnc(Nc3cccc(C(F)(F)F)c3)n2)c1)c1c(F)cccc1F [GSK299495],16
8,Cc1c2ccc(N(C)c3ccnc(Nc4cccc(S(N)(=O)=O)c4)n3)cc2nn1Cc1ccccc1.Cl.Cl [GW787226],0
9,O=C(Nc1n[nH]c2cc(-c3cccc(F)c3)ccc12)C1CC1 [SB-735464],4
10,CCCCCc1nc2c(N)ncnc2n1CCCCC [SKF-97255],11
11,Cc1ccc(C(=O)NCC(N)=O)cc1-n1c(C)cc(OCc2ccc(F)cc2F)c(Br)c1=O,0
12,NCC(NC(=O)c1cc(-c2cn[nH]c2)c(-c2ccnc3[nH]ccc23)s1)c1ccccc1.O=C(O)C(F)(F)F.O=C(O)C(F)(F)F (stereo not drawn) [GSK1325775],22
13,COc1ccc(Nc2nccc(N3CCC(NC(=O)Nc4cccc(C(C)=O)c4)C3)n2)cc1 (stereo not drawn) [GSK1379731],0
14,COCCNC(=O)c1ccc(-c2cc(C(=O)NC3CC3)cc(F)c2C)cc1 [GW868318],0
15,COC(=O)Nc1nc2cc(Oc3ccc(NC(=O)Nc4cc(F)ccc4F)cc3)ccc2[nH]1.Cl [GW701424],29
16,O=C(c1ccc(-c2cc(-c3c[nH]nc3-c3ccccn3)ccn2)cc1)N1CCOCC1 [GW812171],0
17,NS(=O)(=O)c1cccc(-c2ccc3nccc(-c4cccc(S(N)(=O)=O)c4)c3c2)c1 [GW867253],0
18,CN1c2ccc(CNc3ccc(F)cc3)cc2-c2c(cnn2C)S1(=O)=O,21

row,Compound,%Inh [%]
1,O=c1cc(N2CCOCC2)nc2n(Cc3cccc(C(F)(F)F)c3)ccn12 [GSK2297543],0
2,Nc1nccc(-c2c(-c3ccc(F)cc3)ncn2C2CCN(CC(F)(F)F)CC2)n1 [SB-236560],41
3,O=c1cc(N2CCOCC2)nc2n(Cc3cccc(Cl)c3Cl)c(C3CC3)nn12 [GSK2358994],0
4,Fc1ccc(-c2ncn(CCCN3CCOCC3)c2-c2ccccn2)cc1 [SB-211742],60
5,CC(C)Oc1ccc2c(-c3ccnc(Nc4ccc(N5CCN(C)CC5)cc4)n3)cnn2n1 [GW696155],54
6,COc1ccc(COc2cc(-n3cnc4ccccc43)sc2C(N)=O)cc1 [GSK1024304],0
7,C[C@@H](Oc1cc(-n2cnc3ccc(NC(=O)NC(C)(C)C)cc32)sc1C(N)=O)c1ccccc1Cl [GSK346294],12
8,Cl.Nc1ncnc2occ(-c3ccc(NC(=O)Nc4cc(C(F)(F)F)ccc4F)cc3)c12 [SB-707548],40
9,COc1cc2c(cc1OCCN1CCN(C)CC1)ncc1c3ccc(C#N)cc3[nH]c21,0
10,O=C(NCCNc1ccnc(Nc2ccc(F)cc2)n1)Nc1ccccc1F [GSK1379880],0
11,O=C(NCCNc1ccnc(Nc2ccc(F)cc2)n1)c1cc2ccccc2s1 [GSK1379874],19
12,COc1cc2ncn(-c3cc(OCc4sccc4Cl)c(C(N)=O)s3)c2cc1OC [GSK448459],0
13,Cc1cccc(-c2nc(-c3ccc(S(C)(=O)=O)cc3)sc2-c2ccncc2)c1,0
14,CCc1nc(-c2cccc(C)c2)c(-c2ccnc(NCc3ccccc3)c2)s1,0
15,c1ccc(-c2cc(-c3c[nH]nc3-c3ccccn3)ccn2)cc1 [GW576604],9
16,COc1cc(Nc2nccc(N3CCC(NC(=O)c4cccc(NC(C)=O)c4)C3)n2)cc(OC)c1OC (stereo not drawn) [GSK1379754],0
17,Cn1ccc2ncnc(Oc3ccc(NC(=O)Nc4ccncc4)c(Cl)c3)c21,0
18,Cl.Oc1cccc(Nc2ccnc3cc(-c4ccncc4)ccc23)c1 [GW494601],0
